Source: PubChem
IEC-6 tox – cytotoxicity in IEC-6 intestinal epithelial cells, primary screen, cytotoxicity control for KLF5 inhibitor project, cell-based, luminescence; 290,000 tested, 0.78% active; AID 1825, 2009; inhibition, % at 5 µM; IEC-6 cytotoxicity, luminescence viability; in the data active = inhibition above about 22%;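 also: 0% = plate median of test compound wells and 100% = cytotoxic reference compound wells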
Ba/F3 V617F tox – reduced viability of JAK2V617F-dependent Ba/F3 cells, primary screen, JAK2V617F inhibitor project, cell-based, Ba/F3 EpoR-JAK2V617F, luminescence; 220,000 tested, 1.1% active; inhibition, % at 5.6 µM; ATP luminescence; AID 1446, 2008;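 active = inhibition above the campaign mean plus 3 SD over all tested compounds, cut at about 24% in these data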;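 also: cytokine-independent growth of Ba/F3 cells driven by EpoR plus mutant JAK2; 0% = DMSO-treated cells and 100% = JAK inhibitor I control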
BaF3 parental – parental Ba/F3 cell viability inhibition, counter-screen for JAK2V617F inhibitor project, murine pro-B, CellTiter-Glo luminescence. AID 1486, 2009. inhibition, % at 5.6 µM. CellTiter-Glo ATP luminescence. 220,000 tested, 1.1% active;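 active = inhibition above a per-campaign cutoff, the mean inhibition of all tested compounds plus 3 SD, cut at about 27% in these data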;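 also: 0% = DMSO wells and 100% = JAK Inhibitor I control wells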
KLF5 inh – KLF5 expression inhibitors, primary screen, DLD-1 cells, luminescence; DLD-1 KLF5 promoter-luciferase reporter; inhibition, % at 5 µM; 290,000 tested, 0.23% active; AID 1700, 2009;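 active = inhibition above a per-plate limit of that plate's mean compound inhibition plus 3 SD, cut at about 60% in these data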;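 also: 0% = DMSO wells and 100% = LY294002 at 200 µM; higher means less KLF5 promoter-driven luciferase light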
aSyn 5UTR inh – MLPCN primary screen, SNCA 5' untranslated region; 300,000 tested, 0.82% active; alpha-synuclein 5'UTR reporter, inhibitor activity; inhibition, % (tested at 7.5 µM); in the data active = inhibition above about 60%;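 also: H4 neuroglioblastoma cells stably carrying SNCA 5'UTR luciferase fusion; 0% = DMSO wells and 100% = positive control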
APP transl inh – inhibitors of APP translation via 5'UTR reporter, primary screen, APP 5'UTR luciferase, SH-SY5Y cells; SH-SY5Y APP 5'UTR-luciferase reporter, luminescence; inhibition, % at 2 µM; 190,000 tested, 0.82% active; AID 1285, 2008;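 active = inhibition above a set limit, derived from the sample mean plus 3 SD, cut at about 45% in these data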
Starred values were filed as active, the others as inactive; / = no result shown. Hits are enriched below; roughly 2.2% of the tested compounds scored in any of these assays.

SMILES	IEC-6 tox	Ba/F3 V617F tox	BaF3 parental	KLF5 inh	aSyn 5UTR inh	APP transl inh
O=C(NCCc1c[nH]c2ccccc12)c1ccco1	-5	/	/	-23	-32	/
COc1cccc(NC(=O)Nc2ccc(C(C)(C)C)cc2)c1	10	0	2	-114	-1	-120
CCCCC(=O)Nc1ccc(C(=O)N2CCC(C(=O)OCC)CC2)cc1	2	-4	38*	-11	18	3
O=S(=O)(c1ccc(Cl)c(NC(=S)Nc2cccc(O)c2)c1)N1CCOCC1	-2	0	3	-33	-5	6
COc1cc(OC)cc(C(=O)N/N=C/c2ccc(OC)c(COc3ccc4ccccc4c3)c2)c1	5	2	5	4	5	56*
COc1ccc(OC(=O)CCc2c[nH]c3ccccc23)cc1	-11	0	3	-15	-2	-27
CCC(=O)NC(c1ccc(C)cc1)c1cc([N+](=O)[O-])c2cccnc2c1O (stereo not given)	1	3	9	-1	64*	26
COc1cc(/C=C2\COC/C(=C\c3cc(OC)c(OC)c(OC)c3)C2=O)cc(OC)c1OC	4	99*	105*	2	103*	/
CC#CC[N+](C)(C)CCCCCCCCCC	10	95*	79*	5	-9	/
CCC(=O)Nc1ccc(NC(=S)NC(=O)Cc2ccccc2)cc1	4	-3	7	-52	-15	-17
Cc1ccccc1CSCC(=O)NCCSc1ccccn1	0	-3	-1	-15	-34	-4
O=C(O)c1ccc(OCc2cn3ccccc3n2)cc1	8	-4	-1	-13	-34	/
O=C(Oc1cccnc1)c1ccco1	-3	-4	2	-13	-10	46*
CN(C)c1cc[n+](CC(=O)N2c3ccccc3Sc3ccccc32)cc1	3	24*	37*	-1	/	3
Cc1ccc2nc(NC(=O)CSCC(=O)OCC(=O)c3ccc(Br)cc3)sc2c1	2	-1	6	0	83*	6
O=C(O)c1cc(OCc2ccccc2)cc(OCc2ccccc2)c1	-2	/	/	-18	1	/
Cc1cc(-c2ccc([N+](=O)[O-])cc2)nc2ccccc12	13	-1	3	-2	-37	-39
COCCCn1c(=O)c2sccc2n2c(CCCC(=O)NCc3cccc(OC)c3)nnc12	8	/	/	-16	-9	/
COc1ccc(-c2cc(C(=O)N3CCOCC3)no2)cc1	-1	/	/	-31	73*	/
CCn1cc(C(=O)N2CCCC(N3CCN(c4ccccc4C)CC3)C2)cn1 (stereo not given)	-1	/	/	-15	-5	/
Cc1cccc2cc(C#N)c(SCC#N)nc12	0	0	3	-8	85*	-10
C=CCOc1nc(-c2ccccc2Cl)nc2ccccc12	1	-1	2	-21	72*	/
O=C(O)/C=C/C(=O)c1ccc2c(c1)CCc1ccccc1-2	/	/	/	/	-111	/
CCSc1nsc(NC(=O)Nc2ccccc2F)n1	-3	/	/	-155	-183	/
CCc1ccc(OCCCOc2ccc(C=O)cc2)cc1	-5	1	102*	-48	4	8
SMILES	IEC-6 tox	Ba/F3 V617F tox	BaF3 parental	KLF5 inh	aSyn 5UTR inh	APP transl inh
COc1ccc(NC(=O)CN(C)C(=O)Cc2ccc(S(=O)(=O)N3CCOCC3)s2)cc1	/	/	/	/	5	/
CC(NC(=O)Cn1c(NCCO)nc2ccccc21)C1CC2CCC1C2 (stereo not given)	3	6	5	-10	-5	-1
Nc1c(C(=O)NCc2ccccc2)sc2nc(N3CCOCC3)c3c(c12)CCCC3	-2	-3	-2	-28	65*	6
Cc1ccc(C#CC[N+]2(CC#Cc3ccc(C)cc3)CCCCC2)cc1	15	96*	78*	28	19	10
O=C(O)CCc1ccccc1OC(=O)c1ccccc1	-8	0	-4	-15	10	/
O=C(CNC(=O)c1ccccc1Br)N/N=C/c1ccco1	-2	/	/	-26	3	/
O=C(CSc1nc(C(F)(F)F)cc(=O)[nH]1)Nc1ccc2c(c1)OCCO2	/	/	/	/	-49	/
O=c1cc(CN2CCN(c3ccccc3F)CC2)c2cc(O)c(-c3ccccc3)cc2o1	5	2	1	-18	-33	-24
CCN(CC)c1ccc(/C=N/NC(=O)c2ccco2)cc1	9	6	10	-64	-39	49*
COc1cc(C(=O)Nc2ccc3c(c2)Cc2ccccc2-3)cc(OC)c1OC	6	-5	-1	11	-8	4
CCc1ccc2oc(C(=O)N3CCN(c4ccc(OC)cc4)CC3)cc(=O)c2c1	4	/	/	-18	-5	/
CC[n+]1ccc(C)c2cc(S(=O)C(F)(F)F)ccc21 (stereo not given)	-2	16	27*	-15	11	-1
CCCCN(CC)CCNC(=O)c1cc2c(-c3ccc(Cl)cc3)nn(C)c2s1	4	/	/	-26	79*	/
COc1cc2c(cc1OC)CN(C(=O)/C=C/c1cccc([N+](=O)[O-])c1)CC2	-2	/	/	-23	20	/
CCc1ccc(NC(=O)C(CC)Sc2nc3ccsc3c(=O)n2CCC(=O)O)cc1 (stereo not given)	-2	/	/	-17	-7	/
CCOc1ccccc1NC(=O)C(=O)N/N=C/c1cc(Br)ccc1O	8	-1	4	-23	51	59*
CC(C)(C)c1ccc(Oc2ccc(NC(=O)c3ccco3)cn2)cc1	13	80*	72*	-32	-11	/
COc1ccccc1NC(=O)C/C(N)=N/O	6	0	4	-12	-3	-12
CCO[C@@H]1OC(C(=O)NCc2nc3ccccc3[nH]2)=C[C@H](C(C)(C)C)[C@H]1CCCO	/	/	/	/	85*	/
CCN(CC)CCOC(=O)C(Cc1ccco1)Cc1cccc2ccccc12 (stereo not given)	/	/	/	/	104*	/
CCn1c(=NC(=O)c2ccc(S(=O)(=O)N3CCOCC3)cc2)sc2cccc(OC)c21	1	35*	42*	-11	10	-7
COc1cc([C@@H]2c3cc4c(cc3[C@@H](O)[C@@H](CO)[C@@H]2CO)OCO4)cc(OC)c1O[Si](C)(C)C(C)(C)C	/	/	/	/	44	/
O=C(Nc1nccs1)C12CC3CC(C1)CC(C(=O)Nc1nccs1)(C3)C2	-12	50*	24	23	-49	-29
CCCCSc1nc(C)cc(SCC(=O)N/N=C/c2cccc(OC)c2O)n1	0	2	9	24	81*	43
